Experimental data: PubChem BioAssay
For part of these data: Entries with a potency or affinity are not part of this list. The source made the active and inactive calls. Unless noted, how the calls were made is not given here.

Key:
[1] = antimalarial activity against Dd2 strain (AID 2302;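 active means growth inhibition above 50% at the single 2 µM test dose, taken to imply half-maximal potency below 2 µM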;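 further: 0% = DMSO untreated growth and 100% = chloroquine plus artemisinin killed control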); conditions: P. falciparum Dd2 in RBCs, LDH growth readout, 72 h; at 2 µM; stronger effect = higher value
[2] = human hepatoma cell viability loss – ATP luminescence, cytotoxicity control for P. falciparum antimalarial project, primary screen (AID 2303;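 active means inhibition above 50%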;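 further: 0% = DMSO wells and 100% = digitonin-killed cells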); conditions: HepG2 viability, 24-48 h, at 10 µM, stronger effect = higher value
[3] = molecular target: L-lactate dehydrogenase (Plasmodium falciparum (isolate CDC / Honduras)) (UniProt Q27743); assay: PfLDH activity inhibition – cell lysate, 3D7 strain, counter-screen for P. falciparum growth inhibition project (AID 2304);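 further: 0% = vehicle and 100% = reference inhibitor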; conditions: P. falciparum 3D7 crude extract, LDH APAD/NBT absorbance; at 2 µM; stronger effect = higher value
[4] = inhibition of 3D7 malaria parasite growth – strain 3D7 (AID 2306);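 further: 0% = DMSO wells and 100% = chloroquine plus artemisinin control wells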; conditions: P. falciparum 3D7 erythrocytic growth, LDH absorbance, 72 h; at 2 µM; stronger effect = higher value
[5] = molecular target: Calcium-dependent protein kinase 1 (Plasmodium falciparum (isolate 3D7)) (UniProt P62344); assay: PfCDPK1 kinase inhibitors, biochemical, TCAMS library (AID 1159585; cut-off not given, nearly all actives have IC50 up to about 0.98 µM;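 further: inhibitors leave more ATP so luminescence rises with inhibition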); conditions: recombinant PfCDPK1, Kinase-Glo ATP depletion luminescence
[6] = molecular target: Plasmodium falciparum protein kinase 6 (PK6, PF3D7_1337100) (UniProt Q8IDW1); assay: PfPK6 kinase inhibitors, biochemical, TCAMS library (AID 1159586); conditions: recombinant PfPK6, Kinase-Glo ATP depletion luminescence
[7] = molecular target: Protein kinase 7 (PK7), Plasmodium falciparum 3D7 (PF3D7_0213400) (UniProt Q7YTF7); assay: inhibition of Plasmodium PK7 catalytic activity – biochemical, TCAMS antimalarial set, Kinase-Glo luminescence (AID 1159587); conditions: recombinant PfPK7, Kinase-Glo ATP depletion luminescence
[8] = molecular target: Calcium-dependent protein kinase 4 (Plasmodium falciparum (isolate 3D7)) (UniProt Q8IBS5); assay: PfCDPK4 kinase inhibitors, biochemical, TCAMS library (AID 1159588; cut-off not given, nearly all actives have IC50 up to about 0.91 µM); conditions: recombinant PfCDPK4, Kinase-Glo ATP depletion luminescence
Calcium-dependent protein kinase 4 (Plasmodium falciparum (isolate 3D7)), sequence (Q8IBS5 whole entry, looked up): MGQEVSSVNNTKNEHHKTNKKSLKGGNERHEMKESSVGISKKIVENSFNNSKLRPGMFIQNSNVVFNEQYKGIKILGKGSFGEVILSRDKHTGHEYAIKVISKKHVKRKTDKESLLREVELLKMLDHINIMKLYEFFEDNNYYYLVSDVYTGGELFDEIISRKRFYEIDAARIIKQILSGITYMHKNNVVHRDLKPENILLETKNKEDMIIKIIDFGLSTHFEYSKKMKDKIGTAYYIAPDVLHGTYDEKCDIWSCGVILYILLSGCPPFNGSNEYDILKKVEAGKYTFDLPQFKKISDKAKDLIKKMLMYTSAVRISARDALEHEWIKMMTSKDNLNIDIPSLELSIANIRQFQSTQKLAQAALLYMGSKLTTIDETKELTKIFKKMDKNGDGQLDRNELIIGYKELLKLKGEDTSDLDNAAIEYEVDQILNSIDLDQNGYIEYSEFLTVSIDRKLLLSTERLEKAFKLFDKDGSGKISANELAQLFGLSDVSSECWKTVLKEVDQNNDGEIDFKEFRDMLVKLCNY

Calcium-dependent protein kinase 1 (Plasmodium falciparum (isolate 3D7)), sequence (P62344 whole entry, looked up): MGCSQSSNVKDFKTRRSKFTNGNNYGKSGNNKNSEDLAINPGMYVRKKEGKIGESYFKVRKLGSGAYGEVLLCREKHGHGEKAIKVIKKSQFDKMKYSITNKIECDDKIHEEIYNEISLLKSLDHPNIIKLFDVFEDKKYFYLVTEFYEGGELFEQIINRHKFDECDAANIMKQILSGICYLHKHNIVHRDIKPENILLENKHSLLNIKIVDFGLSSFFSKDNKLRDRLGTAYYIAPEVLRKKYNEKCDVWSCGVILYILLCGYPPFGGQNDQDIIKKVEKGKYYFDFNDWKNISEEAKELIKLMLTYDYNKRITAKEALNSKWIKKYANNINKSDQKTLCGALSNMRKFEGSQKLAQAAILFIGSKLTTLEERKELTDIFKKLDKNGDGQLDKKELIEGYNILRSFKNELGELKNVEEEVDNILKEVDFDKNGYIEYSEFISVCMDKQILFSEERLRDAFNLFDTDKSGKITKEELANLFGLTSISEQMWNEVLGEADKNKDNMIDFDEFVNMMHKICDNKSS
Plasmodium falciparum protein kinase 6 (PK6, PF3D7_1337100), sequence (Q8IDW1 1-305): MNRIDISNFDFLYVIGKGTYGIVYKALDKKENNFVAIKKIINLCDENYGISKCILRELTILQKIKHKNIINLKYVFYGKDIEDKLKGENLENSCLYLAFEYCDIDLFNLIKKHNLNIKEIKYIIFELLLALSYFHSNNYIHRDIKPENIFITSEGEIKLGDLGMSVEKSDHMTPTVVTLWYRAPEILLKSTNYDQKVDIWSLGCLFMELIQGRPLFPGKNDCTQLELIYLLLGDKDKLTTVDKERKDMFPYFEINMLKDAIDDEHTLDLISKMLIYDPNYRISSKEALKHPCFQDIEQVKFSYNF
Protein kinase 7 (PK7), Plasmodium falciparum 3D7 (PF3D7_0213400), sequence (Q7YTF7 1-343): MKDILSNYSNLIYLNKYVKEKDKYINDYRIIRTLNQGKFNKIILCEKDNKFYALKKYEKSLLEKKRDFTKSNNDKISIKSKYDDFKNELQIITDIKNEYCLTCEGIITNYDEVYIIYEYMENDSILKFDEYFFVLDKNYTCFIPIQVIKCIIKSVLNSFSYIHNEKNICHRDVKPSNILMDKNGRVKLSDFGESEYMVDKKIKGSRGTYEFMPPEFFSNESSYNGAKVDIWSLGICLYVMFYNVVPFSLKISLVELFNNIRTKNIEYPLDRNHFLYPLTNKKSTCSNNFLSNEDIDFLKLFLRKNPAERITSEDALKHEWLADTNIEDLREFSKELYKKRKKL
L-lactate dehydrogenase (Plasmodium falciparum (isolate CDC / Honduras)), sequence (Q27743 whole entry, looked up): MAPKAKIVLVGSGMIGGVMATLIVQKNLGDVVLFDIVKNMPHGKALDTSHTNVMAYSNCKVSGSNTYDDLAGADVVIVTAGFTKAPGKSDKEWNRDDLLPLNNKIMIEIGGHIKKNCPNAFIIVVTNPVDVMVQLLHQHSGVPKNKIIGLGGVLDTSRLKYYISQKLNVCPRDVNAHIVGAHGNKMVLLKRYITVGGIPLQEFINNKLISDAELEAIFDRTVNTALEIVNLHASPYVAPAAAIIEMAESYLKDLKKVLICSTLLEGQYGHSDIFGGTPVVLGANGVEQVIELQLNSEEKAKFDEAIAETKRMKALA

c1cc(-c2ccc(CNC3CC3)cc2)cc(-c2nc3ccccc3[nH]2)c1
inactive: growth inhibition [1] 8% | inhibition [2] 17% | inhibition [3] 1% | outcome [5] | outcome [6] | outcome [7] | outcome [8]
active: growth inhibition [4] 96%

Cc1c(O)cccc1Nc1ccnc2ccc(C(F)(F)F)cc12
active: growth inhibition [1] 51% | growth inhibition [4] 96%
inactive: inhibition [2] -15% | inhibition [3] -2% | outcome [5] | outcome [6] | outcome [7] | outcome [8]

O=[N+]([O-])c1ccc2nc(Nc3cccc(C(F)(F)F)c3)c(Nc3cccc(C(F)(F)F)c3)nc2c1
inactive: inhibition [2] -2% | inhibition [3] -4% | outcome [5] | outcome [6] | outcome [7] | outcome [8]
active: growth inhibition [1] 99% | growth inhibition [4] 101%

Cc1[nH]c2ccccc2c1C(=O)CSc1nn(-c2ccccc2)c(=S)s1
active: growth inhibition [1] 99% | growth inhibition [4] 100%
inactive: inhibition [2] -6% | inhibition [3] -1% | outcome [5] | outcome [6] | outcome [7] | outcome [8]

Clc1ccc2c(NCc3ccccn3)ccnc2c1
inactive: inhibition [2] 0% | inhibition [3] -4% | outcome [5] | outcome [6] | outcome [7] | outcome [8]
active: growth inhibition [1] 99% | growth inhibition [4] 99%

Fc1cccc(COc2ccc(Nc3ncnc4ccc(-c5nnc(C(F)(F)F)o5)cc34)cc2Cl)c1
active: growth inhibition [1] 77% | growth inhibition [4] 101%
inactive: inhibition [2] 14% | inhibition [3] 5% | outcome [5] | outcome [6] | outcome [7] | outcome [8]

O=C(/C=C/c1ccc(Cl)c(Cl)c1)NCCCCCCN1CCN(C(=O)Nc2cc(F)cc(F)c2)CC1
active: growth inhibition [4] 86%
inactive: growth inhibition [1] -1% | inhibition [2] 23% | inhibition [3] -1% | outcome [5] | outcome [6] | outcome [7] | outcome [8]

CCc1cccc(C)c1-n1nc(-c2cc(C(C)(C)C)oc2C)cc1N
active: growth inhibition [1] 95% | growth inhibition [4] 95%
inactive: inhibition [2] 4% | inhibition [3] 5% | outcome [5] | outcome [6] | outcome [7] | outcome [8]

COc1cc(COc2c(C)nc(N)nc2N)cc(OC)c1OC
active: growth inhibition [4] 100%
inactive: growth inhibition [1] -5% | inhibition [2] 7% | inhibition [3] -9% | outcome [5] | outcome [6] | outcome [7] | outcome [8]

Cc1cc(OCC2CCN(c3ccc(C(=O)NC4CC4)cn3)CC2)ccc1F
inactive: inhibition [2] 6% | inhibition [3] 3% | outcome [5] | outcome [6] | outcome [7] | outcome [8]
active: growth inhibition [1] 95% | growth inhibition [4] 94%

Nc1nc2ccc(S(=O)(=O)Nc3ccc(C(=O)N[C@@H](CCC(=O)O)C(=O)O)c(F)c3)cc2c(=O)[nH]1
active: growth inhibition [4] 97%
inactive: growth inhibition [1] 16% | inhibition [2] 37% | inhibition [3] 4% | outcome [5] | outcome [6] | outcome [7] | outcome [8]

CC(C)C[C@H](NC(=O)[C@H](Cc1ccccc1)NC(=O)CCN1C(=O)COc2ccc(C(=O)O)cc21)C(=O)NC(CC1CCCCC1)C(O)CC(=O)NCCCn1ccnc1 (some centres not stated)
inactive: growth inhibition [1] -4% | inhibition [2] -3% | inhibition [3] -8% | outcome [5] | outcome [6] | outcome [7] | outcome [8]
active: growth inhibition [4] 99%

CCNc1cc(C(=O)N[C@@H](Cc2ccccc2)[C@H](O)CNC(C)(C)CSCC(C)C)cc(N2CCCC2=O)c1
inactive: inhibition [2] -20% | inhibition [3] -7% | outcome [5] | outcome [6] | outcome [7] | outcome [8]
active: growth inhibition [1] 97% | growth inhibition [4] 101%

CCn1cc2c3c(cc(C(=O)N[C@@H](Cc4ccccc4)[C@H](O)CNCc4cccc(OC)c4)cc31)N(C)S(=O)(=O)CC2
active: growth inhibition [1] 97% | growth inhibition [4] 99%
inactive: inhibition [2] -12% | inhibition [3] 0% | outcome [5] | outcome [6] | outcome [7] | outcome [8]

C=CCOc1ccccc1CNCC(O)c1cc(Br)cs1 (configuration not stated)
inactive: inhibition [2] 25% | inhibition [3] -4% | outcome [5] | outcome [6] | outcome [7] | outcome [8]
active: growth inhibition [1] 72% | growth inhibition [4] 93%

COc1ccc2nccc([C@@H](O)CN3CCC(NCc4cc5c(cc4F)SCC(=O)N5)CC3)c2n1
active: growth inhibition [4] 96%
inactive: growth inhibition [1] 27% | inhibition [2] 14% | inhibition [3] 3% | outcome [5] | outcome [6] | outcome [7] | outcome [8]

COc1ccccc1NC(=O)NC1CCN(CCCCCNC(=O)/C=C/c2ccc(Cl)c(Cl)c2)CC1
active: growth inhibition [4] 100%
inactive: growth inhibition [1] 15% | inhibition [2] 4% | inhibition [3] -1% | outcome [5] | outcome [6] | outcome [7] | outcome [8]

CC(CN1CCN(C)CC1)C(=O)Nc1cccc(-c2cccc(-c3nc4ccccc4[nH]3)c2)c1 (configuration not stated)
inactive: growth inhibition [1] 19% | inhibition [2] 23% | inhibition [3] -3% | outcome [5] | outcome [6] | outcome [7] | outcome [8]
active: growth inhibition [4] 88%

O=S(=O)(c1cc(Cl)ccc1Cl)N1CCCCC(c2ccc(C(F)(F)F)cc2)=N1
active: growth inhibition [1] 68% | growth inhibition [4] 87%
inactive: inhibition [2] 15% | inhibition [3] -1% | outcome [5] | outcome [6] | outcome [7] | outcome [8]

O=C(Nc1cccc(C2=NCCCN2)c1)Nc1cccc(C2=NCCCN2)c1
inactive: inhibition [2] 5% | inhibition [3] -6% | outcome [5] | outcome [6] | outcome [7] | outcome [8]
active: growth inhibition [1] 70% | growth inhibition [4] 81%

CC(C)(C)c1cc(C(=O)N2CCN(c3ncccc3C(F)(F)F)CC2)n(Cc2ccccc2)n1
inactive: inhibition [2] -8% | inhibition [3] 1% | outcome [5] | outcome [6] | outcome [7] | outcome [8]
active: growth inhibition [1] 99% | growth inhibition [4] 100%

Cc1ccc2nc3c(cc(C(=O)NCc4ccccc4)c(=N)n3CCCn3ccnc3)c(=O)n2c1
inactive: growth inhibition [1] -1% | inhibition [2] 10% | inhibition [3] -3% | outcome [5] | outcome [6] | outcome [7] | outcome [8]
active: growth inhibition [4] 93%

O=C(NCCCCN1CC=C(c2ccc3c(c2OCC2CC2)CCCC3)CC1)c1ccc(-c2ccc(C(F)(F)F)cc2)cc1
active: growth inhibition [1] 60% | growth inhibition [4] 93%
inactive: inhibition [2] 25% | inhibition [3] -10% | outcome [5] | outcome [6] | outcome [7] | outcome [8]

Cc1ccc(/C=C/C(=O)N2CCC(CCN3CCC(c4c[nH]c5ccccc45)CC3)CC2)cc1C
active: inhibition [2] 50% | growth inhibition [4] 94%
inactive: growth inhibition [1] 5% | inhibition [3] -2% | outcome [5] | outcome [6] | outcome [7] | outcome [8]

Cc1ccc(-c2nnc(-c3ccc(C(=O)NC4CCN(Cc5ccc(C#N)cc5)CC4)cc3)o2)cc1Br
inactive: growth inhibition [1] 7% | inhibition [2] 41% | inhibition [3] -5% | outcome [5] | outcome [6] | outcome [7] | outcome [8]
active: growth inhibition [4] 91%

O[C@@H](c1cccc2ccccc12)[C@@H]1CN(CCc2ccccc2)CC[C@@]1(O)c1ccccc1
inactive: inhibition [2] -2% | inhibition [3] -2% | outcome [5] | outcome [6] | outcome [7] | outcome [8]
active: growth inhibition [1] 101% | growth inhibition [4] 99%

CNC(=O)C1Cc2c([nH]c3ccc(Br)cc23)C2(CCN(CCc3ccccc3)CC2)N1 (configuration not stated)
active: growth inhibition [1] 60% | growth inhibition [4] 101%
inactive: inhibition [2] 15% | inhibition [3] -2% | outcome [5] | outcome [6] | outcome [7] | outcome [8]

Cc1cccc2[nH]c(-c3ccc(-c4ccc(NC(=O)N[C@@H]5C[C@H]5c5ccccc5)cc4)cc3)nc12
active: growth inhibition [4] 96%
inactive: growth inhibition [1] 3% | inhibition [2] 28% | inhibition [3] -5% | outcome [5] | outcome [6] | outcome [7] | outcome [8]

COc1cc2ncnc(Nc3ccc(OCc4ccccc4Br)c(Cl)c3)c2cc1OC
active: growth inhibition [4] 96%
inactive: growth inhibition [1] 6% | inhibition [2] 25% | inhibition [3] -4% | outcome [5] | outcome [6] | outcome [7] | outcome [8]

CCOCc1cnc(C)nc1CNC(=O)c1c(C)[nH]c2ccc(C)cc12
inactive: inhibition [2] 8% | inhibition [3] 3% | outcome [5] | outcome [6] | outcome [7] | outcome [8]
active: growth inhibition [1] 65% | growth inhibition [4] 84%

Cc1ccc(-n2cc(CNCCCn3ccnc3)c(-c3cccc(C)c3)n2)cc1
active: growth inhibition [4] 99%
inactive: growth inhibition [1] 36% | inhibition [2] 9% | inhibition [3] -2% | outcome [5] | outcome [6] | outcome [7] | outcome [8]

CC(C)C[C@H](NC(=O)c1ccc(OCCN2CCOCC2)cc1)C(=O)N[C@H](/C=N/N(C)C(=O)c1ccccc1)CCc1ccccc1
inactive: inhibition [2] 8% | inhibition [3] 1% | outcome [5] | outcome [6] | outcome [7] | outcome [8]
active: growth inhibition [1] 72% | growth inhibition [4] 91%

COc1cc(Cc2cnc(N)nc2N)cc(CC(C)O)c1O (configuration not stated)
active: growth inhibition [4] 93%
inactive: growth inhibition [1] 2% | inhibition [2] -2% | inhibition [3] -2% | outcome [5] | outcome [6] | outcome [7] | outcome [8]

CCN(CC)CCN(Cc1ccc(-c2ccc(C(F)(F)F)cc2)cc1)C(=O)Cn1c(CCc2cccc(F)c2F)c(C)c(=O)c2ccccc21
inactive: inhibition [3] 3% | outcome [5] | outcome [6] | outcome [7] | outcome [8]
active: growth inhibition [1] 52% | inhibition [2] 61% | growth inhibition [4] 87%

Cc1cccc2[nH]c(-c3ccc(-c4ccc(NC(=O)Nc5ccsc5)cc4)s3)nc12
active: growth inhibition [1] 88% | inhibition [2] 74% | growth inhibition [4] 100%
inactive: inhibition [3] 2% | outcome [5] | outcome [6] | outcome [7] | outcome [8]

O=C(Nc1ccc(-c2nc3ccccc3[nH]2)cc1)c1ccc(S(=O)(=O)N2CCCCC2)cc1
inactive: growth inhibition [1] 6% | inhibition [2] 23% | inhibition [3] 2% | outcome [5] | outcome [6] | outcome [7] | outcome [8]
active: growth inhibition [4] 95%

COc1ccc(NC(=O)Nc2cc(C)nc3ccccc23)cc1Cl
active: growth inhibition [4] 104%
inactive: growth inhibition [1] 49% | inhibition [2] 4% | inhibition [3] -2% | outcome [5] | outcome [6] | outcome [7] | outcome [8]

Cc1ccccc1OCC(=O)Nc1ccc(-c2nc3cc4ccccc4cc3[nH]2)cc1
active: growth inhibition [1] 51% | growth inhibition [4] 102%
inactive: inhibition [2] 24% | inhibition [3] 2% | outcome [5] | outcome [6] | outcome [7] | outcome [8]

O=C(NC1CCCCN(Cc2ccccc2O)C1)c1ccc(-c2ccccc2)cc1 (configuration not stated)
inactive: inhibition [2] 21% | inhibition [3] -3% | outcome [5] | outcome [6] | outcome [7] | outcome [8]
active: growth inhibition [1] 61% | growth inhibition [4] 97%
